Source: PubChem (National Center for Advancing Translational Sciences (NCATS))
Compounds with a hit are over-represented: about 8.7% of the library has one in this group of screens.
BAZ2B inh: inhibitors of human BAZ2B bromodomain; Q9UIF8; AlphaScreen BAZ2B-H3K14Ac peptide displacement; Potency, µM (highest dose often 114 µM), for inactives: at the top dose activity change, negative = inhibition, actives largely listed as inhibitors; 4.4% of 360,000 active; AID 504333; further: on the % scale 0 is the no-effect control and ±100 the full control effect; nearly all actives have a fitted effect of over 60% in size
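Inhibition is scored as reduced AlphaScreen emission. The BAZ2B/b-H3(5-23)K14Ac complex (50 nM each) in PBS pH 7.4, 0.01% Tween-20 meets compound (up to 110 uM) for 30 min at RT before bead addition.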
ALOX12 inh: inhibitors of human 12S-lipoxygenase ALOX12 | P18054 | purified 12hLO, xylenol orange hydroperoxide absorbance | Potency, µM (highest dose often 108 µM), for inactives: at the highest dose activity change, negative = inhibition, usual class: inhibitors | 1.1% of 580,000 active; further: on the % scale 0 is the no-effect control and ±100 the full control effect
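Purified human 12hLO at 150 nM in 25 mM Hepes, 0.01% Triton X-100, pH 7.0, preincubated 15 min at room temperature with compound. Reaction started with 40 uM arachidonic acid, 30 min at room temperature. Hydroperoxide measured by Fe-xylenol orange, 573/405 nm absorbance ratio.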
HP1b binding inh: HP1-beta chromodomain-methylated histone interaction inhibition | P83916 | AlphaScreen HP1-beta / biotin-H3K9me3 peptide binding | Potency, µM (highest dose often 114 µM), without a hit: top-dose activity change, negative = inhibition, usual class: inhibitors | 0.56% of 390,000 active | AID 540317; further: nearly all actives have a fitted effect of over 70% in size
Target sequence (P83916 whole entry, looked up): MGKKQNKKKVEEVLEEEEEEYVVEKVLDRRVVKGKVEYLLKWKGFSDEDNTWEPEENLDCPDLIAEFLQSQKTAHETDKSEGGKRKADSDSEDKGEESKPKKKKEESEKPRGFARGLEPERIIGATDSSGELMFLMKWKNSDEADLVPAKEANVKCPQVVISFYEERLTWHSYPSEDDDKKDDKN
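HP1-beta protein (50 nM final) preincubated 30 min at room temperature with biotinylated H3(1-18)K9me3 peptide (50 nM) in PBS pH 7.4, 0.01% Tween-20, then compound added for 30 min. AlphaScreen streptavidin donor/nickel chelate acceptor beads (10 ug/mL final), 30 min dark, luminescence read.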
JMJD2A Tudor inh: blocks the human JMJD2A Tudor domain; AlphaScreen JMJD2A-Tudor / H3K4me3 peptide binding; AID 504339; Potency, µM (highest dose often 114 µM), without a hit: at the top dose activity change, negative = inhibition, hits mostly inhibitors; 4.4% of 390,000 active; further: on the % scale 0 is the no-effect control and ±100 the full control effect; nearly all actives have a fitted effect of over 50% in size
Sfp inh: blocks B. subtilis Sfp PPTase activity. Biochemical Sfp PPTase activity, qHTS. Potency, µM, for the others: largest response in the series, negative = inhibition, most hits filed as inhibitors. 3.5% of 310,000 active. AID 1490;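 further: the enzyme is Sfp with the accession as filed and its product quenches rhodamine fluorescence; 0% = enzyme reaction without inhibitor and -100% = no enzyme wells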
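Fluorescence-quenching assay: 15 nM Sfp-PPTase preincubated 15 min at room temperature with compound, then 5 uM rhodamine-CoA and 12.5 uM BHQ-2-labelled YbbR peptide added. Fluorescence (ex 525/em 598 nm) read at start and after 30 min; difference gives rate.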
G9a inh: G9a (human) methyltransferase inhibition; G9a H3K9 monomethylation, AlphaScreen, 2 h; Potency, µM (titrated, usually from 102 µM), for inactives: top-dose activity, negative = inhibition, hits mostly inhibitors; 8.8% of 350,000 active; further: on the % scale 0 is the no-effect control and ±100 the full control effect; nearly all actives have a fitted effect of over 75% in size
Target sequence (Q96KQ7 913-1193 limits assumed): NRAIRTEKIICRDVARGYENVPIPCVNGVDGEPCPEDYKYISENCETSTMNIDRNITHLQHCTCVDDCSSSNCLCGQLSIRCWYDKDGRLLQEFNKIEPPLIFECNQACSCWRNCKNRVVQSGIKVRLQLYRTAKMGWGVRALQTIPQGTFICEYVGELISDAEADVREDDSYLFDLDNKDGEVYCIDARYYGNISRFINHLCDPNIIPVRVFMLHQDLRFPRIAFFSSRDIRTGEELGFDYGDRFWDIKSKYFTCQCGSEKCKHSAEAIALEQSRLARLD
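Step 1: enzyme (final 20 nM) with compound, 15 min RT. Step 2: substrate peptide 500 nM and SAM 20 uM, 2 h RT. Step 3: anti-H3K9me1 antibody and AlphaScreen beads, 10 min, then plate read.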
The depositor's hits bear a star; ? = inconclusive; nt = no result shown; ! = not confirmed by another sample; [ ] = remark or other dose. The call rests on the fitted dose curve; in most records, active means well fitted curve in the direction sought with a large enough effect; inconclusive means small, poorly fitted or top-dose-only effect, or another doubt; inactive means no such curve, though single readings can be large; an effect the other way counts as inactive or inconclusive. Potency means the concentration at half of the fitted maximal effect.

SMILES	BAZ2B inh	ALOX12 inh	HP1b binding inh	JMJD2A Tudor inh	Sfp inh	G9a inh
O=C(c1cccs1)N1[C@H]2CC[C@@H]1c1cnc(-c3ccc(F)cc3)nc1C2	nt	30%	nt	nt	nt	nt
O=C1NC(=S)N(c2ccc(Br)cc2)C(=O)/C1=C/N1CCN(C(=O)c2ccco2)CC1	-33%	?	4%	-29%	-4%	45µM*
COc1cccc(C2SCC(=O)Nc3c2c(C)nn3C)c1OC (stereo not given)	nt	34%	nt	nt	nt	nt
CC1CCC(=O)O1 (stereo not given)	nt	3%[176 µM]	nt	nt	nt	nt
CN(C)c1ccc(/C=C/C=C/c2sc3ccccc3[n+]2C)cc1	?	?	?	?	-9%	?
CN1CCOC[C@H]2CCN(C(=O)c3ccncc3)C[C@H]21	nt	-6%	nt	nt	nt	nt
CC(CO)(CO)N=Cc1c(O)n(-c2cccc3ccccc23)c(=O)[nH]c1=O	-1%	37%	25%	6%	3%	-30%[59 µM]
COCCCOc1ccnc(CS(=O)c2nc3ccccc3[nH]2)c1C (stereo not given)	?	45µM*!	22µM*	35µM*	50µM*	13µM*
O=C1NC2(CCN(Cc3ccccn3)C2)Oc2ccccc21 (stereo not given)	nt	101%[176 µM]	nt	nt	nt	nt
Cc1ccc(CC2C(=O)N(C)C(=O)N(C)C2=O)s1	-3%	?	8%	-27%	35µM*	7.9µM*
Cc1ncc2c(n1)C[C@@H]1CC[C@H]2N1C(=O)c1cccs1	nt	58%	nt	nt	nt	nt
NCCc1ccc(OCc2ccccc2)cc1	nt	6%	nt	nt	nt	nt
O=C(N/N=C/c1c(O)n(CCc2ccccc2)c(=O)[nH]c1=O)c1ccccc1O	-38%	?	33%	?	8%	71µM*
CCOc1cc(/C=C2\C(=O)NC(=O)N(C)C2=O)cc([N+](=O)[O-])c1O	-11%	?	31%	-2%	28µM*	50µM*
COC(=O)C1=C(c2ccc(F)cc2OCc2ccccc2)C[C@@H]2CC[C@H]1N2C(=O)NCc1ccc(N(C)C)cc1	10µM*	2%	?	22µM*	nt	19%[2.33 µM]
CN1CCC2(CC1)NC(=O)c1ccccc1N2	-2%	42%	55%	-8%	-6%	9%[59 µM]
COc1cccc(CCNCc2c(F)cccc2F)c1	40µM*	-26%	?	?	-12%	7.9µM*
COc1ccc(-c2cc([C@H]3CN4CC[C@H]3C[C@@H]4CNC(=O)CSCC(=O)O)nc(C)n2)cc1OC	nt	89%	nt	nt	nt	nt
CC12CC[C@H]3[C@@H](CCC4(O)C[C@H](O)CCC34/C=N/NC(=O)c3ccc(O)cc3)C1(O)CCC2C1=CC(=O)OC1 (stereo not given in full)	-4%	21%	46%	-6%	11%	nt
OCCNc1cc(N2CC[C@@]3(O)CCNC[C@H]3C2)ncn1	nt	25%	nt	nt	nt	nt
Cn1cccc1/C=C1\C(=O)NC(=O)N(CCC2=CCCCC2)C1=O	-9%	-28%	-11%	-18%	3%	-6%[59 µM]
Cc1cc(N=Nc2ccccc2C)ccc1N	nt	-15%	35µM*	40µM*	nt	nt
Cc1ccc(S(=O)(=O)N2CN3CCN(C3)C2)cc1	-1%	-3%	24%	-12%	13%	-8%[59 µM]
CC1CCC(N2CCN(C(=O)COc3ccccc3)CC2)CC1 (stereo not given)	50µM*	?	-18%	4µM*	-23%	11µM*
C[n+]1cccc(C(=O)NCC2CCCO2)c1 (stereo not given)	-2%	16µM*	16%	-3%	-2%	?
SMILES	BAZ2B inh	ALOX12 inh	HP1b binding inh	JMJD2A Tudor inh	Sfp inh	G9a inh
COc1ccc(CNCC(=O)N2CCC3(CC2)OCCO3)cc1	35µM*	-16%	?	13µM*	-12%	22µM*
Cc1cccc(N2CCC3(CC2)C(=O)NC(=O)NC3=O)c1	nt	14%	11%	-17%	nt	nt
NC(=O)C1=CN(C2OC(COP(=O)(O)OP(=O)(O)OC[C@H]3O[C@@H](n4cnc5c(N)ncnc54)[C@H](OP(=O)(O)O)[C@@H]3O)C(O)C2O)C=CC1 (stereo not given in full)	nt	nt	nt	nt	nt	11µM*
COc1ccc(C2=NCC(=O)N(CC(=O)Nc3ccc(F)cc3F)c3sc4c(c32)CCC4)cc1	nt	-14%	nt	nt	nt	nt
CCC1(C)CC(C(N)=S)CCO1 (stereo not given)	?	8.9µM*	?	56µM*	4.5µM*	-138%[12.7 µM]
CC[C@@]1(O)C(=O)OCc2c1cc1n(c2=O)Cc2cc3ccccc3nc2-1	-3%	?	16%	-17%	10%	45µM*!
CCOc1ccccc1N1C(=O)CC(=O)NC1=O	?	6%	6%[57 µM]	-5%	-15%	79µM*
OCC1CN(c2ncccn2)CC12CCNCC2 (stereo not given)	nt	18%	nt	nt	nt	nt
Oc1c(Br)cc(Br)cc1CN1CCN(Cc2ccccc2)CC1	79µM*	6%	-9%	20µM*	-9%	45µM*
N#Cc1ccc(C(=O)N2C[C@@H]3C[C@H](C2)c2c(-c4ccc(Cl)cc4)ccc(=O)n2C3)cc1	nt	5%[176 µM]	nt	nt	nt	nt
CC(=O)c1c(O)n(-c2cccc(Cl)c2)c(=O)[nH]c1=O (tested in a mixture with another compound)	-29%	?	16%	-18%	-7%	50µM*
Oc1ccc2c3c1O[C@H]1c4[nH]c5c(c4C[C@@]4(O)[C@@H](C2)N(CC2CC2)CC[C@]314)C[C@]1(O)[C@H]2Cc3ccc(O)c4c3[C@@]1(CCN2CC1CC1)[C@@H]5O4	nt	?	nt	nt	-7%	nt
COc1ccc(CNCCc2c[nH]c3ccccc23)c(OC)c1C	56µM*	?	?	5.6µM*	-27%	16µM*
COc1cc2c(cc1OCC1CC1)NC(=O)C21CCN(Cc2ccncc2)CC1	nt	0%[176 µM]	nt	nt	nt	nt
COc1ccc2c(c1)c(C(=O)OC(C)C(=O)NC(C)(C)C)c(C)n2C1CC1 (stereo not given)	nt	-1%	nt	nt	nt	nt
Nc1nonc1C(=O)N/N=C/c1ccc([N+](=O)[O-])o1	56µM*	-10%	?	?	-28%	50µM*
